FH mod: Identification of activators of human fumarate hydratase by quantitative high-throughput screening. Potency, µM (top dose mostly 79.9 µM), actives largely listed as inhibitors. FH coupled MDH/diaphorase resazurin fluorescence, 15 min. 54,000 tested, 0.22% active; further: the screen sought activators but most active calls are inhibition curves; nearly all actives have a fitted effect of over 45% in size
B2AR arrestin ag: qHTS assay of beta-arrestin-biased ligands of beta2-adrenergic receptor: NCGC Sytravon Library Screen | HTLA Tango cells, beta-arrestin recruitment, luciferase luminescence, 18 h | Beta-2 adrenergic receptor (Homo sapiens), P07550 | AID 1347077, 2019 | 44,000 tested, under 10 active | Potency, µM (doses to about 46.1 µM), hits mostly activators
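First, Tango cells carrying beta2-AR and beta-arrestin fusions received compound up to 46 microM. After 18 hr at 37 degrees C, luciferase substrate was added for 15 minutes, then luminescence gave %Activity for curve fitting.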
GALC G270D act: A Novel Cell-Based Assay to Identify Small Molecules for B -Galactocerebrosidase; 145M-Twi-hGALC-G270D cells (Twitcher mouse brain line with human GALC G270D), HMU-beta-Gal fluorescence, 48 h; Potency, µM (titrated, usually from 57.5 µM), hits mostly activators; AID 1159614, 2016; 45,000 tested, 0.1% active; P54803; further: nearly all actives have a fitted effect of over 65% in size
Target sequence (P54803 whole entry G286D): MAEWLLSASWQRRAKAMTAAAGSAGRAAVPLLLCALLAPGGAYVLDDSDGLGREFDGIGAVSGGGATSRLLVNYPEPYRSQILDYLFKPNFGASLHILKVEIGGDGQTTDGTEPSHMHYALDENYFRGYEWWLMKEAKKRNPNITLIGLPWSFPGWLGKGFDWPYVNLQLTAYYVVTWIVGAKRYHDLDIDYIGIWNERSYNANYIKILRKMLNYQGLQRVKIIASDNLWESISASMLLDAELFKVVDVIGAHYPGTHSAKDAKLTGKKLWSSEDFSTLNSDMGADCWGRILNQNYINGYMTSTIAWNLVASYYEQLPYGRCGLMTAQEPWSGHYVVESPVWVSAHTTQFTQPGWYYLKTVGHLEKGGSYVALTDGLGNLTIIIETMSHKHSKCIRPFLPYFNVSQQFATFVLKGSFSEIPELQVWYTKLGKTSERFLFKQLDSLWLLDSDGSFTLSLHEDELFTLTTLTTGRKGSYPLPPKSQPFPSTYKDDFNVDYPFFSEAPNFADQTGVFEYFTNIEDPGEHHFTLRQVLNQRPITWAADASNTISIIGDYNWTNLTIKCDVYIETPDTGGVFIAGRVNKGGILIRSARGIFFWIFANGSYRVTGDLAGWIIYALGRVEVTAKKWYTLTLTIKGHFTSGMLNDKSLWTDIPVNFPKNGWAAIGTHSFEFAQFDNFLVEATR
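Live 145M-Twi cells (Twitcher mouse brain-derived, GALC-null) stably expressing human GALC-G270D, with a wild-type GALC line, were compound-treated. Residual GALC activity was then read as fluorescence from 0.1 mM final HMU-β-gal at pH 5.2; higher signal means activation.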
DRV1 agonist: qHTS for Agonists of Human Resolvin D1 Receptor DRV1; Probable G-protein coupled receptor 32 (Homo sapiens), O75388; CHO-K1 GPR32 beta-arrestin PathHunter luminescence, 90 min; zero percent set by DMSO-only wells; activation, % at 76.9 µM; 48,000 tested, 2.5% active;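 active means activation of at least 60% and not above a set upper limit, about 1 call in 100 departs from these limits; inconclusive means activation of 40% to 60%, or above that upper limit; inactive means activation under 40%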
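PathHunter enzyme-fragment complementation, CHO-K1 GPR32 stable line; 2,500 cells/well, overnight attach; cpd 90 min 37 °C 5% CO2; detection reagent 1 h RT; chemiluminescence. DMSO = EC0.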
Large screens that a line does not name were inactive; ! = not confirmed by another sample. Most compounds without a hit are left out; they make up all but 2.8% or so of the library. Unless noted, the call rests on the fitted dose curve; in most records, active means well fitted curve in the direction sought with a large enough effect; inconclusive means small, poorly fitted or top-dose-only effect, or another doubt; inactive means no such curve, though single readings can be large; an effect the other way counts as inactive or inconclusive.

CCC(C)(C)c1ccc(O)cc1	DRV1 agonist inconclusive (no result: B2AR arrestin ag)
CC(C)[C@H](NC(=O)c1nn(Cc2ccc(F)cc2)c2ccccc12)C(N)=O	none (no result: B2AR arrestin ag, GALC G270D act, DRV1 agonist)
CCOC(=O)N1CCN(c2ncc3c(n2)CC(c2ccccc2O)CC3=O)CC1 (stereo unspecified)	DRV1 agonist 76.4
C[C@]12CC[C@H](O)CC1=CC[C@@H]1C2CC[C@]2(C)[C@@H](C3=CC(=O)OC3)CC[C@]12O (stereo partly specified)	none (no result: B2AR arrestin ag, GALC G270D act, DRV1 agonist)
O=C(Nc1ccc(Br)cc1)c1cc(Br)cc(Br)c1O	DRV1 agonist 82.3 (no result: B2AR arrestin ag)
O=c1c(O)c(-c2ccc(O)c(O)c2)oc2cc(O)cc(O)c12	FH mod inconclusive, DRV1 agonist 108.8! (no result: B2AR arrestin ag)
CC(=O)OC1(c2ccccc2)CCN(CCc2ccccc2)CC1	DRV1 agonist 85.1 (no result: B2AR arrestin ag)
CC(C)(C)CC(C)(C)c1ccc(O)cc1	FH mod inconclusive, DRV1 agonist 116.4! (no result: B2AR arrestin ag)
CC(C)(c1ccc(O)cc1)c1ccc(O)cc1	DRV1 agonist 64.1 (no result: B2AR arrestin ag)
CCC(OC(C)=O)C(CC(C)NC)(c1ccccc1)c1ccccc1 (stereo unspecified)	DRV1 agonist 85.0 (no result: B2AR arrestin ag)
CC(C)OC(=O)c1ccnc2cc(C(OCCN3CCCCC3)c3ccccc3Cl)sc12 (stereo unspecified)	none (no result: B2AR arrestin ag, GALC G270D act, DRV1 agonist)
COC1CC(O[C@H]2CC[C@]3(C=O)C4CC[C@]5(C)[C@@H](C6=CC(=O)OC6)CC[C@]5(O)[C@@H]4CC[C@@H]3C2)OC(C)C1O[C@@H]1O[C@H](CO)[C@@H](O[C@@H]2O[C@H](CO)[C@@H](O)[C@H](O)[C@H]2O)[C@H](O)[C@H]1O (stereo partly specified)	none (no result: B2AR arrestin ag, GALC G270D act, DRV1 agonist)
C[C@H]1C2Cc3ccc(O)cc3[C@@]1(C)CCN2CC1CC1	none (no result: B2AR arrestin ag, GALC G270D act, DRV1 agonist)
CN1CCc2cc(O)cc3c2[C@H]1Cc1ccc(O)c(O)c1-3	FH mod 14.1µM (no result: B2AR arrestin ag, GALC G270D act)
CCCCCCCCCC(CC)c1ccc(S(=O)(=O)O)cc1 (stereo unspecified)	FH mod inconclusive, DRV1 agonist 101.1 (no result: B2AR arrestin ag)
CC(C)(C)OC(=O)NC1[C@H]2CNC[C@@H]12 (stereo partly specified)	none (no result: B2AR arrestin ag, GALC G270D act, DRV1 agonist)
COC1CC(O[C@H]2CC[C@]3(C=O)C4CC[C@]5(C)[C@@H](C6=CC(=O)OC6)CC[C@]5(O)[C@@H]4CC[C@]3(O)C2)OC(C)C1O[C@@H]1O[C@H](CO)[C@@H](O)[C@H](O)[C@H]1O (stereo partly specified)	none (no result: B2AR arrestin ag, GALC G270D act, DRV1 agonist)
C[C@@H]1O[C@@H](O[C@H]2C[C@@H](O)[C@]3(CO)[C@H]4[C@H](O)C[C@]5(C)[C@@H](C6=CC(=O)OC6)CC[C@]5(O)[C@@H]4CC[C@]3(O)C2)[C@H](O)[C@H](O)[C@H]1O	DRV1 agonist 65.2! (no result: B2AR arrestin ag)
COc1ccsc1CNCC[C@@]1(c2ccccn2)CCOC2(CCCC2)C1	none (no result: B2AR arrestin ag, GALC G270D act, DRV1 agonist)
N#Cc1cccc(NC(=O)CSc2nc3c(cc2C#N)N2CCC3CC2)c1	none
CCOC(=O)C1(CCc2ccccc2)CCN(Cc2ccc(NC(C)=O)cc2)CC1	none (no result: B2AR arrestin ag, GALC G270D act, DRV1 agonist)
Cc1oc2cc3oc(=O)c(CCC(=O)N4CCCCC4)c(C)c3cc2c1C	DRV1 agonist 86.7 (no result: FH mod, GALC G270D act)
CC(C)=C1CC[C@]23CO[C@H](C2)[C@@](O)(C(=O)O)CCC13 (stereo partly specified)	none (no result: B2AR arrestin ag, GALC G270D act, DRV1 agonist)
O=C(O)c1nn(Cc2ccc(Cl)cc2Cl)c2ccccc12	DRV1 agonist 64.0! (no result: B2AR arrestin ag)
C[C@@H]1O[C@@H](O[C@H]2CC[C@@]3(C)C(CC[C@@H]4C3CC[C@]3(C)[C@@H](C5=CC(=O)OC5)CC[C@]43O)C2)[C@H](O)[C@H](O)[C@H]1O (stereo partly specified)	none (no result: B2AR arrestin ag, GALC G270D act, DRV1 agonist)
Nc1ncnc2c1ncn2[C@@H]1O[C@H](COP(=O)(O)CP(=O)(O)OP(=O)(O)O)C(O)[C@H]1O (stereo partly specified)	none (no result: B2AR arrestin ag, GALC G270D act, DRV1 agonist)
Oc1ccc([C@H]2CNCc3c2ccc(O)c3O)cc1O	FH mod 30.9µM (no result: B2AR arrestin ag)
CCCN1CCc2cc(O)cc3c2[C@H]1Cc1ccc(O)c(O)c1-3	FH mod 14.1µM (no result: B2AR arrestin ag, GALC G270D act)
CCNC(=O)[C@H]1O[C@@H](n2cnc3c(N)ncnc32)[C@H](O)C1O (stereo partly specified)	none (no result: B2AR arrestin ag, GALC G270D act, DRV1 agonist)
O=C(CCc1nc(C2=CCN(Cc3cccc(Cl)c3)CC2)no1)Nc1ccccc1F	DRV1 agonist 69.9
N#Cc1cc2c(nc1SCC(=O)Nc1cccc(C(F)(F)F)c1)C1CCN2CC1	DRV1 agonist 63.5
CN1CCc2cc(Cl)c(O)cc2[C@H]2c3ccccc3CC[C@@H]21	none (no result: B2AR arrestin ag)
